Test results from publication PMC4552634, “A New Set of Chemical Starting Points with Plasmodium falciparum Transmission-Blocking Potential for Antimalarial Drug Discovery” (PLoS ONE, 2015).
Out of some 13,000 compounds screened, about 3,200 (25%) showed an effect of 50% or more. This is one part of the list.

What follows are compounds tested on P. falciparum stage V gametocytes. Conditions: 48 h, 5 µM; inhibitor.
Parameters: BacTiter-Glo ATP luminescence viability of purified stage V gametocytes in 384-well plates, per cent inhibition versus DMSO

| SMILES | % Inhibition [%] |
| --- | --- |
| O=C(CCCCCNC(=O)c1ccc(O)c(-c2ccc(Cl)c(Cl)c2)c1)NC1CCCCCC1 [TCMDC-140842] | -20.8 |
| Cn1nccc1C(=O)NCCNCc1cccc(-c2ccc(-c3nc4ccccc4[nH]3)s2)c1.O=C(O)C(F)(F)F [TCMDC-133003] | -10.06 |
| COc1cc(Cc2cnc(N)nc2N)ccc1OCc1ccc(F)c(F)c1 [TCMDC-138591] | 9.532 |
| CCCCCCCc1cc(=O)c2ccccc2[nH]1 [TCMDC-132026] | 46.19 |
| N#Cc1ccc2c(c1)CN(CCC1CCC(NC(=O)c3cc4cnccc4[nH]3)CC1)CC2 (stereo not drawn) [TCMDC-139174] | -27.42 |
| CCCNC(=O)c1cncc(-c2ccc(CNC(CC)c3ccccc3)cc2)c1 (stereo not shown) [TCMDC-134238] | -1.576 |
| Cc1nnc2c(NC(=O)NC3CCCC3)cc3ccc(-c4cccc(CN5CCN(C)CC5)c4)cc3n12 [TCMDC-136730] | 98.59 |
| CCOc1ccc(-c2nc(NC(=O)CS(=O)(=O)c3ccccc3)sc2C)cc1 [TCMDC-123524] | 43.85 |
| O=C(c1cc(-c2ccco2)[nH]n1)N1CCN(S(=O)(=O)c2ccc(Br)cc2)CC1 [TCMDC-124699] | -28.22 |
| Cc1ccc(Nc2ccnc(Nc3ccc4c(c3)CS(=O)(=O)C4)n2)cc1O [TCMDC-138484] | -40.59 |
| CCN1CCC(N(Cc2ccc(-c3ccc(Cl)cc3)cc2)C(=O)Cn2c(CCc3cccc(F)c3F)cc(=O)c3ccccc32)CC1 [TCMDC-141358] | 109.7 |
| COc1cc(Cc2cnc(N)nc2N)c2c(c1OC)OC(C)(C)C=C2 [TCMDC-138038] | -2.785 |
| Cc1ccc2nc(C)cc(NN=Cc3ccc(Cl)cc3)c2c1 [TCMDC-123976] | -8.095 |
| FC(F)(F)c1ccc2[nH]c(-c3ccc(-c4ccc(CNCCc5ccncc5)cc4)cc3)nc2c1.O=C(O)C(F)(F)F [TCMDC-132852] | -64.17 |
| CCN(CCCN1CCCCC1)c1cc(C)nc(Nc2ccc(C)c(C)c2)n1 [TCMDC-132440] | 22.96 |
| Cc1cc(N2CCCC2)nc(Nc2ccc(NC(=O)c3ccccc3)cc2)n1 [TCMDC-124713] | -11.14 |
| CCC[C@@H]([C@@H](CC1CCCCC1)C(=O)N[C@H](C(=O)Nc1nccs1)C(C)(C)SC)N(O)C=O [TCMDC-138113] | -0.06569 |
| COc1ccc2nccc(NCC3(O)CCC(NCc4cc5c(cn4)OCCO5)CC3)c2n1 (stereo not shown) [TCMDC-134312] | -33.45 |
| CCCCCCP(=O)(COc1ccc(CCN(CC(O)COc2cccc3[nH]c(C(N)=O)cc23)CC(O)COc2cccc3[nH]c(C(N)=O)cc23)cc1)OCCCC (stereo not shown) [TCMDC-139041] | 20.08 |
| Cc1ccc(CN2CCCN(Cc3cccc(NC(=O)c4ccc(Cl)c(Cl)c4)c3)CC2)cc1 [TCMDC-141835] | 80.74 |

| SMILES | % Inhibition [%] |
| --- | --- |
| Oc1ccc2ccccc2c1CNC1CCCCCC1 [TCMDC-137607] | 9.064 |
| CN1CCN(c2ccnc3ccc(NC(=O)Cc4ccc5ccccc5c4)cc23)CC1 [TCMDC-139351] | 4.671 |
| Oc1ccc2ccccc2c1CNCC1CCCCC1 [TCMDC-137608] | 2.485 |
| CN(C)c1cccc2c1nc(-c1ccc3c(c1)CCO3)n2CCNCc1ccccc1 [TCMDC-134062] | 5.243 |
| CCNc1cc(C(=O)N[C@@H](Cc2ccccc2)[C@H](O)CNCCc2cccc3ccccc23)cc(N2CCCC2=O)c1 [TCMDC-134568] | -9.566 |
| Cn1c(Cc2ccccc2)nnc1Sc1ccc(C#N)c([N+](=O)[O-])c1 [TCMDC-135608] | 73.99 |
| Cn1ccc(-c2cccc(Nc3ccnc4cc(-c5nccs5)ccc34)c2)n1 [TCMDC-138336] | 105.5 |
| CCCN1CCN(CC(O)CNC(=O)Nc2ccc(Cl)cc2)CC1 (stereo not shown) [TCMDC-134645] | -0.7262 |
| Cn1c(O)c(N=NC(=S)N2CCOCC2)c2ccccc21 [TCMDC-138076] | 88.31 |
| Cc1ccnc(NC(=O)c2cc(-c3cccc([N+](=O)[O-])c3)nc3onc(C)c23)c1 [TCMDC-124591] | 3.347 |
| Cc1ccc(CN2CCCN(Cc3cccc(NC(=O)c4cc5ccccc5s4)c3)CC2)cc1C [TCMDC-141879] | 80.31 |
| O=C(Nc1cccc(-c2cccc(-c3nc4ccc(C(F)(F)F)cc4[nH]3)c2)c1)c1csnn1 [TCMDC-136902] | 10.49 |
| Cc1c(S(=O)(=O)Nc2cccc(CCN3CCCCC3CCN3CCCC3)c2)sc2ccc(Cl)cc12 (stereo not shown) [TCMDC-134097] | 7.809 |
| CCCN1CCN(CCNC(=O)c2cccc(Nc3nccc(Nc4ccc(Oc5ccccc5)cc4)n3)c2)CC1 [TCMDC-138606] | -54.96 |
| C=C(C)CSc1nc2c(c(=O)n1CCc1ccccc1)C1(CCCC1)Cc1ccccc1-2 [TCMDC-123892] | 66.35 |
| O=C1CCCN1CCCNCc1ccc(-c2cccc(-c3nc4ccc(F)cc4[nH]3)c2)cc1 [TCMDC-132750] | -14.96 |
| CCCOc1ccccc1C(=O)Nc1nonc1-c1ccc(OCC)c(OCC)c1 [TCMDC-124767] | 53.72 |
| CC(C)(C)c1ccc(OCCCON2C(N)=NC(N)=NC2(C)C)c(C(C)(C)C)c1 [TCMDC-131308] | 56.27 |
| O=C(NCc1cccc(F)c1)Nc1cccc(-c2cccc(-c3nc4ccccc4[nH]3)c2)c1 [TCMDC-133290] | 0.3342 |
| COc1ccc2ccc(F)c(CC(=O)N3CCOC(CNCc4cccc(-c5ccsc5)n4)C3)c2n1 (stereo not shown) [TCMDC-135027] | 10.39 |
